# PubChem BioAssay AID1486 (The Scripps Research Institute Molecular Screening Center, 2009)
# Among all 220,000 compounds or so, about 2,400 (1.1%) were called active.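 The calls were made as follows: active = inhibition above a per-campaign cutoff, the mean inhibition of all tested compounds plus 3 SD (cut at about 27% in these data); inactive = the rest.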 The sample as a whole holds a higher share of actives than the screen did.
# Assay: parental Ba/F3 cell viability inhibition, counter-screen for JAK2V617F inhibitor project, murine pro-B, CellTiter-Glo luminescence (AID 1486);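 also: 0% = DMSO wells and 100% = JAK Inhibitor I control wells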
# Conditions: CellTiter-Glo ATP luminescence, at 5.6 µM, active compounds read high
row,SMILES,inhibition
1,O=c1c2ccccc2nc(/C=C/c2ccco2)n1-c1ccccc1O,-6.32% (inactive)
2,CC1(C)Cc2c(C#N)c(N3CCNCC3)nc(-c3ccco3)c2CS1,1.77% (inactive)
3,CC(C)c1ccc(-n2c(O)c(/C=N/N3CCOCC3)c(=O)[nH]c2=S)cc1,2.53% (inactive)
4,O=c1[nH]c(=O)n(CCc2ccc(F)cc2)c(O)c1/C=N/N1CCCCC1,-4.39% (inactive)
5,O=C1CC(=O)N(Cc2ccccc2)C(=O)N1CCCCCCN1C(=O)CC(=O)N(Cc2ccccc2)C1=O,-0.44% (inactive)
6,COCc1cc(OC(=O)N(C)C)nc(-c2ccc(C)c(Cl)c2)n1,3.28% (inactive)
7,CCOc1ccc(-c2cc(C)[n+](CCN(CC)CC)c(-c3ccc(OCC)cc3)c2)cc1,81.7% (active)
8,CCCCCCCCCCCCn1ccc(=N)cc1,102% (active)
9,CC/C(=N\NC(=O)c1ccccc1O)c1c(O)n(Cc2ccccc2)c(=O)[nH]c1=O,-2.72% (inactive)
10,COc1ccc(-n2c(O)c(C(C)=Nc3ccc4c(c3)CCC4)c(=O)[nH]c2=O)cc1,2.36% (inactive)
11,CN(C)CC1Oc2ccccc2OC1(O)c1ccccc1 (stereo not given),8.72% (inactive)
12,CC1=CC(=Cc2sc3ccccc3[n+]2C)C=C(C)O1,106% (active)
13,Cc1ccc(CN2CCCC(C(=O)c3ccc4c(c3)OCO4)C2)cc1C (stereo not given),2.33% (inactive)
14,COc1ccc(-n2c(-c3ccccc3)nc3ccccc3c2=O)cc1,1.83% (inactive)
15,CNC(=O)O/N=C(\N)Cc1csc2ccc(Cl)cc12,3.22% (inactive)
16,CC1=C(C(=O)Nc2ccccc2)S(=O)(=O)CCO1,0.55% (inactive)
17,CCC(C)n1c(O)c(/C=N/Nc2nc3c(c(=O)n(C)c(=O)n3C)n2C)c(=O)[nH]c1=S (stereo not given),-0.78% (inactive)
18,CCOP(=O)(OCC)C(NC(=O)NC)C(N)=O (stereo not given),4.51% (inactive)
19,CCOc1cccc(=NC2CCCCC2)c2c(C)[nH]c(C)c12,50.8% (active)
20,COc1cc(OC)cc(C2(C#N)CCN(C)CC2)c1,-2.96% (inactive)
